HT1080 IDH1KD tx: kills HT-1080 cells with IDH1 knockdown. HT-1080 IDH1 knockdown viability, ATP luminescence, 48 h. Potency, µM (doses to about 46.1 µM), without a hit: top-dose activity, negative = toxicity, actives largely listed as cytotoxic. hit rate 2% among 360,000;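 also: 0% = DMSO wells and -100% = cell-free medium wells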
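Assay cells: HT-1080 with IDH1 knockdown, 750 per well, RPMI/5% FBS. Exposure: 48 h at 37 °C following 2 h pre-incubation. Read: CellTiter-Glo luminescence; fitted concentration-response, curve class assigned.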
HT1080-NT tox: kills 2HG-producing HT-1080-NT fibrosarcoma cells; HT-1080-NT fibrosarcoma viability, CellTiter-Glo ATP luminescence, 48 h; Potency, µM (titrated, usually from 46.1 µM), for the others: top-dose activity, negative = less viability, most hits filed as cytotoxic; hit rate 1.6% among 360,000;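 also: NT is the 2HG producing partner of a matched IDH1 knockdown line; 0% = DMSO-treated cells and -100% = media-only wells without cells; nearly all actives have a fitted effect of over 55% in size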
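Read-out is CellTiter-Glo luminescence after 10 minutes at room temperature, following 48 hours' compound treatment of HT-1080-NT cells (750 cells/well, RPMI, 5% FBS, 37 degrees C).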
TGFb SMAD3 inh: blocks TGF-b signaling | AID 588855 | Potency, µM (top dose mostly 46.1 µM), for the others: top-dose activity, negative = inhibition, hits mostly inhibitors | HepG2 CAGA-GFP TGF-b/SMAD3 reporter, GFP fluorescence, 18 h; TGF-beta stimulated, 500 pg/mL final | hit rate 1.2% among 410,000; also: % is scaled to controls: 0 for no effect and ±100 for the full control effect; nearly all actives have a fitted effect of over 65% in size
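Per well, imaged GFP fluorescence of HEPG2 CAGA-GFP cells gives the signal; cells get compound, then TGF-beta (500 pg/mL final), 18 h at 37 degrees C; %Activity versus -TGF-beta and +DMSO controls.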
TDP1 cell CPT: growth inhibition of DT40 Tdp1-/-;hTDP1 cells with camptothecin (screen for TDP1 inhibitors). chicken DT40 Tdp1-/-;hTDP1 cells + 20 nM CPT, ATP luminescence, 48 h. hit rate 12% among 420,000. Potency, µM (highest dose often 46.2 µM), without a hit: top-dose activity change, negative = growth inhibition, actives largely listed as inhibitors; also: % is scaled to controls: 0 for no effect and ±100 for the full control effect; nearly all actives have a fitted effect of over 55% in size
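Cell growth measured by CellTiter-Glo luminescence after a minimum 48 h, 37 C compound exposure with 20 nM CPT in Tdp1-knockout DT40 cells stably expressing hTDP1, seeded 400/well; qHTS titration format.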
HepG2 viability: counter-screen for TGF-b inhibitors: cytotoxicity in HepG2 cells; hit rate 0.76% among 410,000; Potency, µM (highest dose often 46.1 µM), without a hit: at the top dose activity change, negative = cytotoxicity, actives largely listed as cytotoxic; HepG2 CAGA-GFP viability, ATP luminescence, 18 h; AID 588856
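HepG2 CAGA-GFP cells (1000/well, DMEM with 1% FBS) received compound, then TGF-beta at 500 pg/mL final, and were incubated 18 hours at 37 degrees C. Viability was read by CellTiter-Glo luminescence. Media-only wells were set as complete cell-killing and DMSO as no toxicity.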
TDP1 cell noCPT: qHTS for Inhibitors of human tyrosyl-DNA phosphodiesterase 1 (TDP1): qHTS in cells in absence of CPT | DT40 Tdp1-/- hTDP1 cells, no CPT, ATP luminescence, 48 h | Potency, µM (highest dose often 46.2 µM), for the others: top-dose activity change, negative = growth inhibition, hits mostly inhibitors | hit rate 15% among 420,000 | AID 686978, 2013; also: % is scaled to controls: 0 for no effect and ±100 for the full control effect; nearly all actives have a fitted effect of over 55% in size
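Growth kinetics read by CellTiter-Glo luminescence after ≥48 hr at 37 °C. Cells: DT40 Tdp1-/- stably carrying human TDP1, 400 per well, compound exposure in the absence of CPT (DMSO vehicle).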
* = called active by the depositor; ? = inconclusive; · = not tested or not shown. Shown are actives, neighbours in structure and some others; about 17% of the full set was active somewhere. Calls follow the shape of the dose curve; as a rule, active = well fitted curve in the direction sought with a large enough effect; inconclusive = small, poorly fitted or top-dose-only effect, or another doubt; inactive = no such curve, though single readings can be large; an effect the other way counts as inactive or inconclusive. Potency is read from the fitted curve at half-maximal effect.

SMILES	HT1080 IDH1KD tx	HT1080-NT tox	TGFb SMAD3 inh	TDP1 cell CPT	HepG2 viability	TDP1 cell noCPT
CC(=O)c1ccc(NC(=O)CSc2ccsc2[N+](=O)[O-])cc1	-2.3%	4.7%	0.4%	8.0%	-5.7%	-2.8%
COc1cccc(/C=N/NC(=O)c2cc3c(OC)c(OC)ccc3[nH]2)c1OC	6.51µM*	?	9.3%	2.31µM*	11.7%	2.59µM*
C#CCN1C(=O)C2(OCCO2)c2ccccc21	8.6%	15.7%	22.4%	11.8%	5.8%	17.4%
c1csc(-c2nc3ccccc3[nH]2)c1	6.3%	4.4%	-1.6%	-22.2%	-0.8%	-21.7%
CCOC(=O)c1c(NC(=O)c2cc(-c3ccc(O)cc3)on2)sc(C(C)=O)c1C	5.1%	22.4%	18.9%	4.61µM*	1.7%	5.8µM*
CC[C@]12c3[nH]c4ccc(Cl)cc4c3CCN1C(=O)[C@@H](CC(=O)NCc1ccc(OC)c(OC)c1)C[C@@H]2C(=O)N1CCN(C(=O)c2ccco2)CC1	0.1%	7.3%	-19.9%	?	-4.5%	?
COc1ccc(NC(=O)c2cn(-c3ccccc3)nc2-c2ccc(C)cc2)cc1	·	·	-18.9%	?	-25.5%	?
CCCCOc1ccc(CNC(=O)c2cnc3sc(N4CCCC4)nn3c2=O)cc1	·	·	-9.9%	?	1.6%	?
O=C(CSc1n[nH]c(-c2ccccn2)n1)Nc1ccc(F)cc1	?	?	-1.3%	?	-21.6%	7.31µM*
O=C(CSc1ncc(-c2ccccc2)n1C1CCCC1)N1CCc2ccccc21	?	-7.8%	?	23.1µM*	-27.1%	20.6µM*
CC(C)(C)c1ccc(OC(=O)Cn2c(C(F)(F)F)nc3ccccc32)cc1	6.6%	5.0%	-3.4%	-6.1%	-1.5%	-17.6%
CSCCC(NS(=O)(=O)c1ccccc1F)C(=O)N1CCCCCC1 (stereo not drawn)	0.0%	0.4%	-12.3%	-15.6%	-8.6%	14.2%
COc1cccc(/C=N/NC(=O)c2cc3c(OC)cccc3[nH]2)c1O	?	?	?	5.17µM*	-17.9%	6.51µM*
Cc1cc(C)cc(NC(=O)c2cccc(NC(=O)c3ccco3)c2)c1	0.0%	5.9%	-16.5%	?	-15.8%	29.1µM*
CCOC(=O)[C@]12CCC=C1N(CCC1=CCCCC1)C(=O)[C@H](CC(=O)NCC1CCCCC1)C2	?	-11.1%	·	23.1µM*	·	?
CC(C)Oc1ccc(CNC(=O)CCCn2c(=O)c3cccn3c3cccnc32)cc1	·	·	?	25.9µM*	-35.3%	16.4µM*
Cc1ccc(CN2CCSc3ccc(C(=O)Nc4ccc(F)cc4F)cc32)cc1	·	·	-9.5%	16.4µM*	-6.8%	?
Cc1cc(S(=O)(=O)N2CCN(Cc3noc(CCC(=O)N4CCCCC4)n3)CC2)ccc1F	·	·	-2.8%	16.4µM*	-3.8%	?
O=C(NCc1cccc(F)c1)C1CCN(C(=O)c2sccc2-n2cccc2)CC1	2.1%	3.6%	-11.4%	?	-21.7%	-24.8%
Cc1ccc(OCCCC(=O)N(C)CC(=O)Nc2c(C)cccc2C)cc1	9.6%	3.2%	-1.4%	-9.4%	2.4%	?
NC(=S)N/N=C/c1c(O)ccc2ccccc12	-0.6%	-20.2%	?	11.6µM*	-48.7%	?
CC1CCN(C(=O)CN2C(=O)NC(c3ccccc3)(c3ccccc3)C2=O)CC1	3.2%	8.7%	-0.2%	3.2%	7.7%	10.8%
O=C(Nc1ccccc1)Nc1cccc2ccccc12	10.2%	-14.0%	0.6%	16.4µM*	-0.3%	?

From PubChem
